# Source: PubChem
# Sampled rows, rich in hits. Any-hit rate of the full collection: about 4%.
# MLL AF4-AF9 inh: blocks AF4 peptide binding to human AF9. inhibition, % at 10 µM. AID 651704. AlphaScreen, biotin-AF4 peptide binding to FLAG-AF9. 350,000 tested, 0.47% active;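 active means every replicate reaching a set inhibition limit, whatever the replicate mean, cut at about 25% in these data; inconclusive means mean inhibition reaches that limit but some replicates miss it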
# DENV2 CPE rescue: protects cells from dengue virus 2 cytopathic effect. CPE inhibition, % at 9.99 µM. AID 651640. 350,000 tested, 1.7% active. DENV2-infected cells, cytopathic effect rescue, plate reader; in the data active means CPE inhibition above about 20%, passing the limit was not always enough; inconclusive means no clear call, values can overlap the other calls; tested in BHK-21 cells
# RAD52 anneal inh: blocks human RAD52 DNA annealing; P43351; inhibition, % at 18.7 µM; 360,000 tested, 0.46% active; recombinant RAD52 DNA annealing, FRET fluorescence;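 active means every replicate showing at least 50% inhibition; inconclusive means mean inhibition at least 50% but not in every replicate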
# FGF22 binding: shifts melting point of recombinant human FGF22. Q9HCT0. recombinant FGF22 thermal shift, SYPRO orange fluorescence; percent of sucrose octasulfate shift, DMSO zero. 340,000 tested, 1.5% active. activity (Tm shift, normalised), % at 9.99 µM;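 active means mean Tm shift, scaled 0 neutral to 100 positive control, at about 1.3% or above, every replicate too, limit read from the data; inconclusive means no clear call, values can overlap the other calls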
# ERAP1 inh: ERAP1 (human) enzyme inhibition. 340,000 tested, 0.15% active. Q9NZ08. inhibition, % at 10.7 µM. recombinant ERAP1, Leu-AMC fluorescence, 60 min;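 active means mean replicate inhibition of at least 30%, or all replicates individually reaching that 30% level; inactive means mean below 30% and not every replicate reaching it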
# Target sequence (Q9NZ08 whole entry, looked up): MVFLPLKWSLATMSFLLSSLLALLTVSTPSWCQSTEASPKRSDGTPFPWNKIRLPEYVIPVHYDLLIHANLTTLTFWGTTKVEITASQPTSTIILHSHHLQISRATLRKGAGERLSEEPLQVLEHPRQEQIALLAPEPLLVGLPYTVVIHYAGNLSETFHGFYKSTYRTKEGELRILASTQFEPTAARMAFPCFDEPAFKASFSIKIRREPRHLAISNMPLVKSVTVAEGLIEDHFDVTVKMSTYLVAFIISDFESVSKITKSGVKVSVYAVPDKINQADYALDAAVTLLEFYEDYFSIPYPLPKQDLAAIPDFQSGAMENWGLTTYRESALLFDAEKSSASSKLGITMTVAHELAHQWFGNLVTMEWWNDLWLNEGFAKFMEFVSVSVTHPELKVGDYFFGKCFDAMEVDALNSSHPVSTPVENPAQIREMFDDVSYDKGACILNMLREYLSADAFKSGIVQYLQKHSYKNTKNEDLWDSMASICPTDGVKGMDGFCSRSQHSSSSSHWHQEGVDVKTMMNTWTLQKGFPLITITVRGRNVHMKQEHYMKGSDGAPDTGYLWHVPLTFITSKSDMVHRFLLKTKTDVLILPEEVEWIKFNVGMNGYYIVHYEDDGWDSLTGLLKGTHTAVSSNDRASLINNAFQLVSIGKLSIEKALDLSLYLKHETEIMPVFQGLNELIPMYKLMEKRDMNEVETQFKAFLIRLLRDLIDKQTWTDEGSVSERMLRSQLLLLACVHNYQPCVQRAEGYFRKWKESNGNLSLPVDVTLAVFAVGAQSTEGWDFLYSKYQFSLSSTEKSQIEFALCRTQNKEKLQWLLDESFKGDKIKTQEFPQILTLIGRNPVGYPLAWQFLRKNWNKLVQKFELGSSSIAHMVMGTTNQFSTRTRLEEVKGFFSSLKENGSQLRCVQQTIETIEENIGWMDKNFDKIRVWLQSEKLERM
# Hits are given with their value; 0 = inactive; ? = inconclusive; - = no result shown.
SMILES,MLL AF4-AF9 inh,DENV2 CPE rescue,RAD52 anneal inh,FGF22 binding,ERAP1 inh
C=CCN1C(=O)/C(=C2/Sc3ccc(OC)cc3N2C)SC1=Nc1ccccc1,0,0,0,43.2,0
COc1cc(NC(=O)c2nccnc2N)cc(C(=O)Nc2cccc(C(F)(F)F)c2)c1,0,0,0,0,0
COc1ccc(S(=O)(=O)Nc2ccc3c(c2)C(=O)N([C@H](C)CO)C[C@@H](C)[C@H](CN(C)Cc2ccc4c(c2)OCO4)OCCCC[C@@H](C)O3)cc1,0,0,0,0,0
COc1ccc(NC(=O)N(C)C[C@H]2OCCCC[C@H](C)Oc3ccc(NS(=O)(=O)c4ccc(Cl)cc4)cc3C(=O)N([C@@H](C)CO)C[C@@H]2C)cc1,0,?,0,0,0
COc1ccc(F)cc1-c1cc(NC=O)c2ncc(-c3cccc(C(=O)N(C)C)c3)n2c1,0,0,0,0,0
O=C(C[C@H]1CC[C@@H]2[C@H](COC[C@@H](O)CN2S(=O)(=O)c2ccc(F)cc2)O1)NCc1ccc(Cl)c(Cl)c1,0,0,0,0,0
CCC(=O)N[C@H]1CC[C@@H](CCNC(=O)Nc2ccc(C(F)(F)F)cc2)O[C@@H]1CO,0,0,0,0,0
C[C@@H]1CCCCO[C@@H](CN(C)CC2CCCCC2)[C@@H](C)CN([C@@H](C)CO)C(=O)c2cc(NC(=O)Nc3cccc4ccccc34)ccc2O1,0,0,0,1.5,0
Nc1nc2ccccc2n1Cc1ccc(Cl)c(Cl)c1,0,33,0,0,0
CCC(=O)N1CCC2(CC1)CN(C(=O)CN1CCOCC1)[C@H](CO)c1[nH]c3cc(OC)ccc3c12,0,40,0,0,0
CCN1CCN(Cc2ccc(NC(=O)c3cc(NC(=O)c4cc(-c5ccc(OC)cc5)n[nH]4)cc(OC)c3)cc2C(F)(F)F)CC1,0,?,0,0,0
C[C@H]1CCCCO[C@@H](CN(C)C)[C@@H](C)CN([C@@H](C)CO)C(=O)c2cc(NC(=O)CCC(F)(F)F)ccc2O1,0,0,0,0,0
C[C@H](CO)N1C[C@H](C)[C@H](CN(C)C(=O)Nc2ccc3c(c2)OCO3)Oc2ccc(NC(=O)Cn3cnnn3)cc2CC1=O,0,42,0,0,0
COc1ccc(Nc2ccccc2N)cc1,40.0,0,0,0,0
C[C@@H]1CCCCO[C@@H](CN(C)C(=O)NC2CCCCC2)[C@@H](C)CN([C@@H](C)CO)C(=O)c2cc(NC(=O)CCC(F)(F)F)ccc2O1,0,0,0,0,0
C/C=C/c1ccc([C@H]2[C@@H](CO)N3CCCCN(C(=O)Nc4ccc(OC)cc4)C[C@@H]23)cc1,0,30,0,0,0
CCS(=O)(=O)N[C@@H]1C=C[C@H](CC(=O)NC2Cc3ccccc3C2)O[C@H]1CO,0,0,0,0,0
CCNC(=O)C[C@H]1CC[C@@H]2[C@H](COC[C@H](O)CN2Cc2ccc(Cl)c(Cl)c2)O1,0,81.9,0,0,0
C[C@H](NC(=O)N(C)C[C@H]1OCc2ccccc2-c2c(n(C)c3ccccc23)C(=O)N([C@H](C)CO)C[C@@H]1C)c1ccccc1,0,0,0,0,0
N#C[C@@H]1[C@H](c2ccc(C#Cc3ccc(F)cc3)cc2)[C@@H](CO)N1C(=O)C1CCCC1,0,51.1,0,0,0
CN1C(=O)c2cc(NC(=O)Nc3ccc(Cl)cc3)ccc2OC[C@@H]2O[C@@H](CC(=O)NCCN3CCCCC3)CC[C@H]21,0,0,53,0,0
Cc1ccc(S(=O)(=O)N2C[C@H](O)COC[C@@H]3O[C@H](CC(=O)NCc4ccc(Cl)c(Cl)c4)CC[C@H]32)cc1,0,0,0,0,0
Cc1cccc(Nc2nc(-c3ccc(O)c(O)c3)cs2)n1,25.7,0,0,0,0
CCOc1ccc(NCc2cccn2-c2nnc(N3CCC(C(=O)NCCCN4CCCCC4)CC3)s2)cc1,33.1,0,0,0,0
O=C(N[C@@H](Cc1c[nH]c2ccccc12)C(=O)O)c1ccc(Cl)cc1,0,0,0,43.7,0
SMILES,MLL AF4-AF9 inh,DENV2 CPE rescue,RAD52 anneal inh,FGF22 binding,ERAP1 inh
C=CCNC(=S)NC(CC(=O)OC)c1ccc2c(c1)OCO2 (stereo not given),0,?,0,42.9,0
COc1cccc(-c2ccc([C@H]3[C@H](CO)N4C(=O)CN(C(=O)C5CCOCC5)C[C@@H]34)cc2)c1,0,0,0,-,-
CN(C)C(=O)C[C@H]1CC[C@@H]2[C@H](COc3ccc(NC(=O)C4CCCC4)cc3C(=O)N2C)O1,0,0,0,-,0
CCNS(=O)(=O)c1ccc(Br)c(C(=O)OC(C)C(=O)NCC2CCCCC2)c1 (stereo not given),0,43.0,0,0,0
Cc1noc(C)c1NC(=O)N(C)C[C@@H]1Oc2ccc(NC(=O)Cc3cn(C)c4ccccc34)cc2C(=O)N([C@@H](C)CO)C[C@H]1C,0,0,0,0,0
C/C(N)=C(/C#N)C(=O)CSc1nnc(Cc2ccccc2F)n1N,0,54,0,0,0
Clc1ccccc1/C=N/N1CCN(Cc2ccccc2)CC1,34,0,0,0,0
Cc1ccc2oc(Nc3nc(C)c(C)c(C)n3)nc2c1,-,0,0,0,0
CCN1CCN(C(=O)CSc2nc(N)cc(N)n2)CC1,0,0,0,43.6,0
Cc1ccc(S(=O)(=O)N(C)C[C@@H]2OCCCC[C@H](C)Oc3ccc(NC(=O)NC4CCCCC4)cc3C(=O)N([C@@H](C)CO)C[C@H]2C)cc1,25.9,0,0,0,0
O=C(OCC1OC(n2ccc(=O)[nH]c2=O)C(Cl)C1O)c1ccccc1 (stereo not given),0,0,0,0,0
O=C(N[C@@H]1C=C[C@H](CC(=O)N2CCc3ccccc3C2)O[C@@H]1CO)C1CCC1,0,98,0,-,0
CC(C)C[C@@H]1NC(=O)[C@H]2C[C@@H](C(=O)NCc3ccc(F)cc3)[C@@H](c3cccc(OCCO)c3)N2C1=O,0,0,0,0,0
C[C@@H]1CN([C@@H](C)CO)C(=O)c2cc(-c3ccc(F)cc3)cnc2O[C@@H]1CN(C)C(=O)C1CCC1,0,0,0,0,0
CCCc1cc(=O)oc2c(C)c(OC3CCCCC3=O)ccc12 (stereo not given),0,26,0,0,0
C[C@@H]1CN([C@H](C)CO)C(=O)c2cc(NC(=O)Nc3ccc(C(F)(F)F)cc3)ccc2O[C@@H](C)CCCCO[C@H]1CN(C)S(=O)(=O)c1ccc(Cl)cc1,-,0,-,0,-
Cc1ccc(S(=O)(=O)Nc2cccc3c2O[C@@H](CN(C)S(=O)(=O)c2ccc(Cl)cc2)[C@H](C)CN([C@@H](C)CO)C3=O)cc1,0,0,0,0,0
O=C(N[C@@H]1CC[C@H](CCNS(=O)(=O)c2ccc(F)cc2)O[C@H]1CO)c1cnccn1,0,0,0,0,0
CCN(CC(=O)Nc1ccc(OC)cc1)C(=O)CSCc1c(C)noc1C,0,74,0,0,0
O=C(c1ccccc1)N1CC(=O)N2[C@H](C1)[C@@H](c1ccc(C#CCC3CCCC3)cc1)[C@@H]2CO,0,0,0,-,0
NC(=S)N=Nc1c(O)n(CCCl)c2ccc(Cl)cc12,0,0,0,44,0
CCOc1cccc(C(=O)NC(=S)Nc2ccc(Cl)cc2C(=O)O)c1,0,0,0,43,0
